Screens from PubChem BioAssay.
GLP1R cytotox – qHTS of GLP-1 Receptor Inverse Agonists: Cytotox Screen; hit rate 0.13% among 410,000; Potency, µM (doses to about 38.3 µM), actives largely listed as inhibitors; AID 624418, 2012; HEK293 cAMP-luciferase reporter cells, luminescence, 24 h;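 further: loss of luciferase light is scored as toxicity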
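Here, cytotoxicity is scored as loss of luminescence. The MLSMR collection was tested on cells seeded in medium containing 10% Nu serum, with a 24 hr compound exposure preceded by 12 hours of culture.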
RORg inh – qHTS for inhibitors of ROR gamma transcriptional activity; hit rate 5.4% among 310,000; AID 2551, 2010; Potency, µM (series often up to 53.6 µM), most hits filed as inhibitors; Drosophila S2 Gal4-RORgamma UAS-luciferase reporter, 20 h; Nuclear receptor ROR-gamma (Mus musculus), P51450; further: nearly all actives have a fitted effect of over 60% in size
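In this cell-based reporter format, copper sulfate (700 uM final) drives Gal4–ROR gamma fusion expression from a metallothionein promoter in Drosophila Schneider cells; compounds preincubated 1 hr, reporter read after 20 hr at ambient temperature.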
GLP-1R inv ag – qHTS of GLP-1 Receptor Inverse Agonists (Inhibition Mode); HEK293 GLP-1R CRE-luciferase, luminescence, 24 h; GLP-1R form is constitutively active; Glucagon-like peptide 1 receptor (Homo sapiens), P43220; Potency, µM (doses to about 38.3 µM), usual class: inhibitors; hit rate 1.6% among 410,000; further: nearly all actives have a fitted effect of over 55% in size
Target sequence (P43220 whole entry, looked up): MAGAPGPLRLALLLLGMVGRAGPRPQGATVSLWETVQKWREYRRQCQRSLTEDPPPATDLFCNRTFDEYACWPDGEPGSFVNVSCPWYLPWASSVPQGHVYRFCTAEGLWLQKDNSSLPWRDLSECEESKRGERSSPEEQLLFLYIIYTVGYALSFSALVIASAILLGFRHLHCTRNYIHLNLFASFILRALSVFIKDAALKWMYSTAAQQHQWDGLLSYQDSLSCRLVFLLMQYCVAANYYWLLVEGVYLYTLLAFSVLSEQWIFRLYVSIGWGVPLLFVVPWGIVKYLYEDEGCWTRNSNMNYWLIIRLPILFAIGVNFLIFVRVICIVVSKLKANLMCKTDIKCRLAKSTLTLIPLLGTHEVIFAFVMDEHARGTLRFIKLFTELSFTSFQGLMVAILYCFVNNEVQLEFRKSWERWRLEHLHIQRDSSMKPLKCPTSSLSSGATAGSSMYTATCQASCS
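Constitutively active GLP-1R drives a cAMP-responsive luciferase in stably transfected HEK293 cells; test compounds are added after overnight (12 h) attachment and left 24 hr, and signal loss in luminescence marks inhibition.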
GLP1R ag – qHTS of GLP-1 Receptor Agonists; Glucagon-like peptide 1 receptor (Homo sapiens), P43220; HEK293 GLP-1R CRE-luciferase, luminescence, 4-6 h; cells express a hypersensitive GLP-1R form; Potency, µM (doses to about 45.6 µM), usual class: activators; hit rate 0.007% among 380,000; AID 624172, 2012
VP16 counter – VP16 counterscreen qHTS for inhibitors of ROR gamma transcriptional activity; Drosophila S2 Gal4-VP16 UAS-luciferase, luminescence, 20 h; Potency, µM (top dose mostly 53.6 µM), most hits filed as inhibitors; hit rate 3.5% among 310,000;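 further: Gal4-VP16 expression switched on by copper sulfate through the metallothionein promoter; nearly all actives have a fitted effect of over 50% in size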
Large screens that a line does not name were inactive. Rows were chosen to be rich in hits. Some 5.9% of all compounds tested hit in one or more screens of this group. The call rests on the fitted dose curve; in most records, active means well fitted curve in the direction sought with a large enough effect; inconclusive means small, poorly fitted or top-dose-only effect, or another doubt; inactive means no such curve, though single readings can be large; an effect the other way counts as inactive or inconclusive.

Nc1ccc(-c2cnc(-c3ccc(N)cc3)nc2)cc1	none
CCC1=C(c2ccc(C)cc2)S(=O)(=O)N=C1N1CCC(C(=O)NCCc2cccc(OC)c2)CC1	none (no result: RORg inh, GLP1R ag, VP16 counter)
COc1ccc(NC(=O)c2cc3cccc(OC)c3oc2=Nc2ccc(C(=O)O)cc2)cc1OC	RORg inh 0.45µM, VP16 counter inconclusive
Cc1ccc(-n2c(Cl)c(Cl)nc(Cl)c2=O)cc1	GLP1R cytotox 2.82µM, RORg inh 2.82µM, GLP-1R inv ag inconclusive, VP16 counter 5.01µM
CC(=O)c1sc(NC(=O)C2(F)C(F)(F)C(F)(F)C(F)(F)C(F)(F)C2(F)F)nc1C	GLP1R cytotox inconclusive, RORg inh 4µM, VP16 counter 3.5µM
O=C(Nc1cc(Cl)cc(Cl)c1)C(NCC1CCCO1)c1ccccc1 (stereo not given)	GLP-1R inv ag 5µM
CCC(C(=O)NCCC(C)C)n1ccc2cc(S(=O)(=O)N3CCCCC3)ccc21 (stereo not given)	RORg inh inconclusive, GLP-1R inv ag 7.9µM, VP16 counter inconclusive
N=c1c(S(=O)(=O)c2ccccc2)cc2c(=O)n3ccccc3nc2n1Cc1ccco1	RORg inh inconclusive, VP16 counter inconclusive
Cc1ccc(/C=N/NC(=S)N2CCOCC2)cc1	RORg inh 0.56µM, GLP-1R inv ag inconclusive, VP16 counter 0.89µM
CCn1cc(C(=O)O)c(=O)c2cc(F)c(N3CCN(C(=S)NC(=O)c4ccccc4)CC3)cc21	none
CC(C)(C)NC(=S)NC(=O)C12CC3CCC(CC(C3)C1)C2	RORg inh 2.8µM, VP16 counter 4.5µM
O=S(=O)(Cc1cc(N2CCOCC2)nc(-c2ccccn2)n1)c1ccccc1	RORg inh 16µM
COc1cc(CNS(=O)(=O)c2ccc3c(c2)CC(C)N3C(C)=O)cc(OC)c1OC (stereo not given)	GLP-1R inv ag inconclusive, VP16 counter 22.4µM
Cc1cc(N2CCCC2)nc2ccc(NC(=S)NC(C)C)cc12	GLP-1R inv ag inconclusive
O=C(Cn1c(=O)nc(-c2ccccc2F)c2cc(Cl)ccc21)NCCCc1ccccc1	none (no result: RORg inh, VP16 counter)
Cc1cccc(N2C(=O)CSC23C(=O)N(CC(=O)NCc2ccccc2Cl)c2ccccc23)c1 (stereo not given)	GLP-1R inv ag 10µM (no result: RORg inh, VP16 counter)
CCCCNC(=O)c1c(CSc2ccccc2)noc1C(=O)NCc1ccccc1	GLP-1R inv ag 10µM
CS(=O)(=O)Nc1cc2occ(NC=O)c(=O)c2cc1Oc1ccccc1	none (no result: GLP1R cytotox, RORg inh, GLP-1R inv ag, VP16 counter)
Cc1c(CNC2CCC(C)CC2)c(C(=O)O)c(C)n1Cc1ccc(Cl)cc1 (stereo not given)	none (no result: RORg inh, GLP1R ag, VP16 counter)
O=C(NCc1cccc(F)c1)c1cccc(NC(=O)c2nsc3ccccc23)c1	GLP-1R inv ag inconclusive (no result: RORg inh, GLP1R ag, VP16 counter)
O=C(Nc1ccc(Br)cc1)c1ccc2c(c1)OCO2	RORg inh inconclusive
O=C(NCCCCc1ccccc1)c1ccccc1Cl	GLP-1R inv ag 5µM
CCc1nnc2c(N3CCN(c4cc(Cl)ccc4C)CC3)nc3ccccc3n12	none (no result: RORg inh, GLP1R ag, VP16 counter)
COc1ccc(NC(=S)Nc2ccccc2)c(OC)c1	RORg inh 13µM, VP16 counter inconclusive
O=c1c2c(nc3n1CCCCC3)sc1c(O)c(Br)ccc12	RORg inh 8.91µM, GLP-1R inv ag inconclusive, VP16 counter 4.47µM
Cc1ccc2nc(-c3ccccn3)oc2c1	RORg inh 10µM, GLP-1R inv ag inconclusive, VP16 counter inconclusive
Cc1oc(C(C)(C)C)cc1C(=O)N1CCN(C(c2ccccc2)c2ccccc2)CC1	RORg inh inconclusive, GLP-1R inv ag 7.9µM
CC1(C)CC2CC(C)(CN2C(=O)c2cc(-c3ccc(F)cc3)on2)C1 (stereo not given)	GLP-1R inv ag inconclusive
CNCc1ccccc1Sc1cccc(O)c1	GLP-1R inv ag inconclusive
COc1ccc(N2CCC(CNC(=O)Nc3cccc(OC)c3)C2)cc1 (stereo not given)	none
COc1ccc(NC(=S)N(Cc2ccc(N(C)C)cc2)Cc2ccco2)cc1	GLP1R cytotox inconclusive, RORg inh 13µM, GLP-1R inv ag inconclusive, VP16 counter 20µM
CCc1cccc(Nc2c3c(nc4ncnn24)CCC3)c1	RORg inh 10µM, VP16 counter 16µM
O=C(CN1CCN(S(=O)(=O)N2CCCCC2)CC1)Nc1ccc(Cl)c(Cl)c1	RORg inh inconclusive, GLP-1R inv ag 8.9µM, VP16 counter inconclusive
